Experimental data taken from ChEMBL document CHEMBL1961873, “Compounds: GSK PKIS; Assays: Nanosyn kinase panel” (2012).

Target: Protein-tyrosine kinase 6 (Homo sapiens) (UniProt Q13882)
Details: at 0.1 µM

Protein-tyrosine kinase 6 (Homo sapiens), sequence (Q13882 whole entry, looked up): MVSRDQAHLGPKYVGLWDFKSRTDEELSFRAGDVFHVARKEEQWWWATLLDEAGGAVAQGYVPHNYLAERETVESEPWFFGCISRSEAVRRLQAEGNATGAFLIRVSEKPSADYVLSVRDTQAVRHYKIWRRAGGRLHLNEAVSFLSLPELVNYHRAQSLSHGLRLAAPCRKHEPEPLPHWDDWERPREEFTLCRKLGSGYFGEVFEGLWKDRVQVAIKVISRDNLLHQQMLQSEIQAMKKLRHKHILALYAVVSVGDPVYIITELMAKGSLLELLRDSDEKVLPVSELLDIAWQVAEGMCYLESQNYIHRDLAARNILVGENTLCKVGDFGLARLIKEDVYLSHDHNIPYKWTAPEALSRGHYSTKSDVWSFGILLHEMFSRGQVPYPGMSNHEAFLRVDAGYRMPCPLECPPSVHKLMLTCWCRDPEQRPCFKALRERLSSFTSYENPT

SMILES | inhibition
O=C(Nc1n[nH]c2cc(-c3ccc(F)cc3)ccc12)C1CC1 | 3.22%
CNC(=O)c1cccc(C#Cc2cncnc2Nc2ccc(OCc3cccc(F)c3)c(Cl)c2)c1 | -0.91%
COc1cccc(-c2c[nH]c3c(N/N=C/c4ccncc4)ncnc23)c1 | 2.51%
CCn1c(-c2nonc2N)nc2cnc(Oc3cccc(NC(=O)c4ccc(N(C)C)cc4)c3)cc21 | -0.08%
COc1ccc(-c2cc3c(N)ncnc3o2)cc1 | 0.01%
c1ccc(-c2nc3n(c2-c2ccc4c(c2)OCO4)CCC3)nc1 | 0.9%
FC(F)(F)c1cccc(-c2nn3ncccc3c2-c2ccnc(Nc3ccc4c(c3)OCCO4)n2)c1 | 4.61%
CC(C)COC(=O)c1ccc2c(c1)/C(=C/Nc1ccc(S(N)(=O)=O)cc1)C(=O)N2 | -2.24%
COc1ccc(-c2nn3ncccc3c2-c2ccnc(Nc3ccc4c(c3)OCCO4)n2)cc1 | 12%
CN1CCC(n2cnc(-c3ccc(F)cc3)c2-c2ccnc(N)n2)CC1 | 3.49%
N#Cc1c(NC(=O)c2ccc(F)cc2)sc2c1CCCC2 | -0.11%
COC(=O)Nc1nc2ccc(S(=O)(=O)c3ccc(NC(=O)Nc4cc(C(F)(F)F)ccc4F)cc3)cc2[nH]1 | 2.94%
NS(=O)(=O)c1ccc(N/N=C2\C(=O)Nc3ccc4ncccc4c32)cc1 | 5.86%
[O-][S+]1CCN(Cc2ccc(-c3ccc4ncnc(Nc5ccc(OCc6cccc(F)c6)c(Cl)c5)c4c3)o2)CC1 | 4.81%
Cc1cccc2c1NC(=O)/C2=N\Nc1ccc(S(N)(=O)=O)cc1 | 0.03%
CS(=O)(=O)CCNCc1ccc(-c2ccc3ncnc(Nc4ccc(OCc5ccccc5)c(C(F)(F)F)c4)c3c2)o1 | 3.06%
CC(=O)Nc1cccc(C#Cc2cncnc2Nc2ccc(OCc3cccc(F)c3)c(Cl)c2)c1 | 1.35%

SMILES | inhibition
Nc1nc(-c2cccc(Cl)c2)c(-c2ccc3ncccc3n2)s1 | 5.86%
CNC(=O)c1cncc(/C=C/c2ccccc2Cl)c1 | 0.17%
CCn1c(-c2nonc2N)nc2c(C#CC(C)(C)O)ncc(OC3CCNCC3)c21 | 1.28%
CCn1c(-c2nonc2N)nc2ccccc21 | 4.51%
Cc1ccc(O)cc1Nc1ccnc2cc(-c3ccccn3)ccc12 | 52.5%
Nc1ncc(-c2cccc(S(N)(=O)=O)c2)c2scc(-c3ccc(F)c(Cl)c3)c12 | 7.08%
COc1cc2c(cc1Nc1nc(Nc3ccsc3C(N)=O)c3cc[nH]c3n1)N(C(=O)CN(C)C)CCC2(C)C | 5.95%
COc1ccc2[nH]c3c4[nH]c5ccc(OC)cc5c4c4c(c3c2c1)C(=O)NC4=O | 6.37%
Fc1ccc(-c2nn3ccccc3c2-c2ccncc2)cc1 | -1.18%
COc1ccc(-c2cc(-c3c[nH]nc3-c3ccccn3)ccn2)cc1 | 6.49%
c1cc(-c2cnn3nc(N4CCOCC4)ccc23)nc(NC2CC2)n1 | 6.35%
NS(=O)(=O)c1ccc(Nc2ncc(-c3ccccc3)o2)cc1 | 4.11%
CCN(CC)S(=O)(=O)c1ccc(OC)c(Nc2ncc(-c3ccccc3)o2)c1 | -0.82%
CC(=O)NCc1cccc(C#Cc2cncnc2Nc2ccc(OCc3cccc(F)c3)c(Cl)c2)c1 | 0.12%
COc1ccc(-c2oc3ncnc(N)c3c2-c2ccc(NC(=O)Nc3cc(C(F)(F)F)ccc3F)cc2)cc1 | 3.11%
CCn1cc(-c2ccnc3[nH]ccc23)c(-c2cccc(NC(=O)Nc3ccc(OCc4ccccc4)cc3)c2)n1 | 3.04%
